CtBP-E1A blk = CtBP/E1A binding inhibition; AlphaScreen GST-E1A/His-CtBP binding, 1536-well; active compounds read low; activity change, % (test concentration not listed); 0.49% of 340,000 active
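Steps: dispense buffer (Tris pH 8.0, NaCl 300 mM, TCEP 1 mM, BSA, Tween 20); add 5X protein mix (GST-E1A, His-CtBP, 125 nM each); pin 23 nL compound; 2 h at 37 °C, dark; add 5X beads (50 ug/mL); 1 h; read.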
PI4K2A inh = blocks human PI4K2A kinase activity; activity change, negative = inhibition, % at 76.9 µM; purified PI4K2A, ADP-Glo luminescence, 1 h; active compounds read low; 0.13% of 420,000 active; in the data active = activity change below about -50%; inconclusive = mostly about -30% to -49%;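 also: -100% = wells without enzyme as full effect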
Target sequence (Q9BTU6 whole entry, looked up): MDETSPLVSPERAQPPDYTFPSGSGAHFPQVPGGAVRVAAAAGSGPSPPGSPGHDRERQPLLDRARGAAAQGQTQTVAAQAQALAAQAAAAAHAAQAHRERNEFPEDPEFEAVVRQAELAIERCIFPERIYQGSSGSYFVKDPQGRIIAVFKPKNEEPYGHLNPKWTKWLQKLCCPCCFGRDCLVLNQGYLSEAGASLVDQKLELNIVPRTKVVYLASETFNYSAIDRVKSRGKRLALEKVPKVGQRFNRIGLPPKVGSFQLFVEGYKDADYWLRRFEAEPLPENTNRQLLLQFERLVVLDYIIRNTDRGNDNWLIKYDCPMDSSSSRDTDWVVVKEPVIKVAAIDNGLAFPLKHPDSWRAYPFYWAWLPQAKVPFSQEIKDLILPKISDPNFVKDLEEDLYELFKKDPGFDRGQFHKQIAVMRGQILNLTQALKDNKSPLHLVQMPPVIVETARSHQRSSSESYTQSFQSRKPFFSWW
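ADP-Glo luminescence measured ADP generated by PI4K2A enzyme (4 ug/mL before mixing) with 1.2 mM PI substrate (pre-mix) and 300 microM ATP (pre-mix). Tris pH7.5 buffer with MgCl2, Triton X-100; 1 h reaction at ambient temperature.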
CCT modulator = modulators of cytosolic chaperonin (CCT/TRiC) activity. purified chaperonin ATPase assay, HTRF ADP detection, 30 min. activity change, % (no concentration beside the values), hits read low. 0.3% of 360,000 active; in the data active = activity change below about -30%
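ATPase activity: ADP formed was measured by HTRF Transcreener (665/615 nm ratio) after 30 min at 37 deg C with 10 uM ATP. Compounds screened at one 76 uM concentration against 40 or 20 nM TRiC in Tris pH 7.4/KCl/MgCl2/DTT buffer.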
Eya2 phos inh = blocks the phosphatase activity of human Eya2; 0.006% of 330,000 active; recombinant Eya2, OMFP fluorescence dephosphorylation (OMFP is methylfluorescein phosphate); Potency, µM (doses to about 76.9 µM), inactives show at the top dose activity, negative = inhibition, hits mostly inhibitors; AID 488837; active = well fitted inhibition curve with a large enough effect; inconclusive = small, poorly fitted or top-dose-only effect, or effect the other way; also: potency is read from the fitted curve at half-maximal effect
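Eya2 protein (added as 0.2 uM solution) was preincubated with compound for 10 min at ambient temperature in 50 mM HEPES pH 7.5, 50 mM NaCl, 5 uM MgCl2, 0.05% BSA, 1 mM DTT. OMFP (added at 50 uM) then reacted 10 min; fluorescence read at 485/525 nm.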
Six1-Eya2 blk = inhibitors of human Six1/Eya2 interaction; activity change, % (test concentration not listed); AlphaScreen GST-Six1/His-Eya2 binding, biochemical; active compounds read low; 0.56% of 360,000 active
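AlphaScreen luminescence read after one hour at 37 °C in darkness. Pin-transferred compounds met GST-Six1 and His-Eya2 protein (5X stock 250 nM/500 nM) plus glutathione donor and Ni-chelate acceptor beads (5X, 50 ug/mL).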
The depositor's hits bear a star; i = inactive; ? = inconclusive; . = no result given; ! = not active in a repeat. Compounds with a hit are over-represented: about 0.97% of the library has one in this group of screens. Rule as the data show it, unless noted: active = activity change below about -65%; inconclusive = mostly about -30% to -63%; inactive = weaker than that. Unless noted, % is scaled to controls: 0 for no effect and ±100 for the full control effect.

SMILES | CtBP-E1A blk | PI4K2A inh | CCT modulator | Eya2 phos inh | Six1-Eya2 blk
NC(Cc1ccc(F)cc1)c1csc(Nc2ccccn2)n1 (configuration not stated) | -91* | 2 | 1 | . | -86*
CN1C(=O)/C(=C/c2cccn2-c2ccc3ccccc3c2)C(=O)NC1=S | -21 | -61* | 0 | -22% | -79*
CN1CCC23c4c5ccc(O)c4O[C@@H]2[C@H](O)C=CC3C1C5 (some centres not stated) | 4 | 2 | -45* | -10% | -2
CCOC(=O)Nc1ccc(NCc2ccc(F)cc2)nc1N | ? | ? | 1 | 50µM*! | 0
Cc1cc(/C=C2\C(=O)NC(=O)N(c3ccc(Br)cc3)C2=O)c(C)n1-c1cc(C(=O)O)cc(C(=O)O)c1 | . | -15 | 0 | 7% | -84*
Cn1c(O)c(C(c2ccccn2)c2c(O)n(C)c(=S)n(C)c2=O)c(=O)n(C)c1=S | -29 | -28 | 2 | -8% | ?
CCO/N=C(\CC)C1=C(O)CC(c2c(C)cc(C)cc2C)CC1=O (configuration not stated) | . | i | . | . | .
O=C1OC(CCN2CCCCC2)OC1(c1ccccc1)c1ccccc1 (configuration not stated) | . | -3 | . | . | .
COC(=O)[C@@H]1N=C(c2ccc(OC)cc2)O[C@]12C(=O)N(Cc1ccc(OC)cc1)c1ccccc12 | -21 | -3 | -47* | . | -11
O=C(c1cc(F)ccc1F)C1CCCN(CCCc2ccccc2)C1 (configuration not stated) | 12 | -4 | -30* | 5% | -3
CC[C@H](O)C(C[C@H](C)N(C)C)(c1ccccc1)c1ccccc1 | . | i | . | . | .
CN(N=O)c1ccc(O)c(O)c1 | . | -57* | . | 7% | .
COc1nn(CSP(=S)(OC)OC)c(=O)s1 | . | i | . | . | .
Cn1c(O)c(C(c2ccncc2)c2c(O)n(C)c(=S)n(C)c2=O)c(=O)n(C)c1=S | ? | -11 | 1 | 2% | -68*
Cc1c(N=Cc2c(O)n(Cc3ccc(F)cc3)c(=O)[nH]c2=O)c(=O)n(-c2ccccc2)n1C | 8 | 7 | 2 | 3% | -2
COc1cc2c(cc1O)C[C@H]1NCCc3cc4c(c-2c31)OCO4 | -79* | -13 | -1 | 2% | -65*
COc1cc(C=C2C(=O)NC(=O)NC2=O)ccc1OCc1ccc([N+](=O)[O-])cc1 | 0 | -18 | -2 | 9% | -2
NC(Cc1ccccc1)c1csc(Nc2ccccn2)n1 (configuration not stated) | -90* | -4 | 0 | . | -86*
C=CCn1c(O)c(N=Nc2c(C)n(C)n(-c3ccccc3)c2=O)c(=O)[nH]c1=S | -87* | 0 | 2 | 1% | -91*
CCOC(=O)CC1c2ccccc2-n2nncc2CN1Cc1ccc(OC)cc1 (configuration not stated) | 2 | 3 | 2 | . | 0
Nc1c(C(=O)NCc2ccco2)c2nc3ccccc3nc2n1CCN1CCOCC1 | -73* | ? | 2 | 11% | ?
N#CC1=C(N)Oc2c(c(=O)oc3ccccc23)C1c1ccncc1 (configuration not stated) | -10 | 6 | -1 | -11% | -1
Cc1c(N=Nc2c(O)[nH]c(=S)[nH]c2=O)c(=O)n(-c2ccccc2)n1C | -93* | -2 | 0 | -6% | -84*
CN(C)CCc1c[nH]c2cccc(O)c12 | . | i | . | . | .
CN(C)[C@@H]1C(=O)C(C(N)=O)=C(O)[C@@]2(O)C(=O)C3=C(O)c4c(O)ccc(Cl)c4[C@@](C)(O)[C@H]3C[C@@H]12 | -11 | -11 | 1 | -18% | -7
SMILES | CtBP-E1A blk | PI4K2A inh | CCT modulator | Eya2 phos inh | Six1-Eya2 blk
CCCCCCn1c(O)c(C=NCCCn2ccnc2)c(=O)[nH]c1=O | 1 | 7 | -2 | -3% | 5
Cc1cc(C)cc(N2C(=O)NC(=O)/C(=C\c3cccn3-c3ccc(Cl)cc3)C2=O)c1 | 1 | -50* | -3 | -30% | -3
CCOc1ccc(-n2c(O)c(N=Nc3c(C)n(C)n(-c4ccccc4)c3=O)c(=O)[nH]c2=O)cc1 | -91* | -7 | -1 | -1% | -90*
ClCCN1CCCC1 | . | -4 | . | . | .
CCCCCCC(Cl)(Cn1ccnc1)c1ccccc1 (configuration not stated) | 1 | 3 | -35* | . | -11
O=C1NC(=S)NC(=O)C1=Cc1cccn1-c1ccc(O)cc1 | 5 | ? | -3 | -9% | ?
C[C@H](N)C(=O)c1ccccc1 | . | i | . | . | .
CC(Cc1ccccc1)N(C)Cc1ccco1 (configuration not stated) | . | -1 | . | . | .
Cc1cc(C)cc(N2C(=O)NC(=O)/C(=C\c3cccn3-c3ccccc3)C2=O)c1 | 6 | -28 | -1 | 0% | 9
Cc1cc(O)c2c(c1)C(=O)C13C(=C2O)C(=O)[C@H]2[C@@H](O)[C@@H]1[C@H]1[C@H](O)[C@@H]3C(=O)C3=C(O)c4c(O)cc(C)cc4C(=O)C312 (some centres not stated) | -19 | -75* | -3 | -10% | -23
CN(C)[C@@H]1C(=O)C(C(N)=O)=C(O)[C@@]2(O)C(=O)C3=C(O)c4c(O)cccc4[C@@](C)(O)[C@H]3[C@H](O)[C@@H]12 | -67*! | -63*! | -1 | 18% | ?
NC(Cc1ccc(F)cc1)c1csc(Nc2cnccn2)n1 (configuration not stated) | -83* | -1 | -1 | . | -74*
NC(Cc1ccc(Cl)cc1)c1csc(Nc2ccccn2)n1 (configuration not stated) | -68* | -2 | -1 | . | ?
CN1CC[C@]23c4c5ccc(O)c4OC2[C@H](O)C=CC3[C@H]1C5 (some centres not stated) | -17 | 2 | -2 | 11% | 1
CN(C)C(Cc1ccc(Cl)cc1)C(=O)c1ccccc1 (configuration not stated) | 7 | -3 | 0 | 3% | 2
N#CC1=C(N)Oc2c(c(=O)sc3ccccc23)C1c1cccnc1 (configuration not stated) | 3 | 1 | -43* | -5% | -4
COc1ccc(N2C(=O)NC(=O)/C(=C/c3ccc([N+](=O)[O-])s3)C2=O)cc1 | . | ? | 1 | -3% | -73*
COc1cc(/C=C(/C)[N+](=O)[O-])ccc1OCc1ccccc1Cl | 1 | 9 | -31* | -14% | 4
COc1cccc2c1C(=O)c1c(O)c3c(c(O)c1C2=O)C[C@@](O)(C(=O)CO)CC3OC1CC(N2CCOC(OC)C2)C(O)C(C)O1 (some centres not stated) | . | -11 | . | . | .
COc1ccc(CNCCc2ccc3c(c2)OCO3)cc1Br | . | -1 | -4 | 7% | -10

Source: PubChem BioAssay (National Center for Advancing Translational Sciences (NCATS))
